Assay outcomes: PubChem BioAssay, National Center for Advancing Translational Sciences (NCATS)
Compounds with a hit are over-represented: about 3.9% of the library has one in this group of screens.
PLK1 PBD inh = PLK1 (human) polo-box domain binding inhibition. Plk1 PBD binding of FITC phosphopeptide, fluorescence polarization. Potency, µM, inactives show max response, negative = inhibition, most hits filed as inhibitors. 360,000 compounds, 2.8% hits; also: series mostly up to about 57 µM; % is scaled to controls: 0 for no effect and ±100 for the full control effect; nearly all actives have a fitted effect of over 65% in size
BRCA1 expr act = BRCA1 expression activation | MCF7-BRCA1-FFLuc reporter, luminescence, 48 h; response scale: scaled: vehicle 0%, 10 µM genistein 100% | Potency, µM (doses to about 46.1 µM), without a hit: at the highest dose activation, most hits filed as activators | 380,000 compounds, 1.1% hits; also: nearly all actives have a fitted effect of over 80% in size
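Reporter cells (MCF7, BRCA1 promoter-firefly luciferase) received library compounds across a concentration series for 48 h. End-point luminescence was measured and concentration-effect curves derived after normalization.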
VDR inh = blocks the human vitamin D receptor. P11473. VDR-SRC2-3 peptide fluorescence polarization, 2 h. Potency, µM, for the others: max response, negative = inhibition, usual class: inhibitors. 400,000 compounds, 0.93% hits. AID 504847; also: % is scaled to controls: 0 for no effect and ±100 for the full control effect
Target sequence (P11473 whole entry, looked up): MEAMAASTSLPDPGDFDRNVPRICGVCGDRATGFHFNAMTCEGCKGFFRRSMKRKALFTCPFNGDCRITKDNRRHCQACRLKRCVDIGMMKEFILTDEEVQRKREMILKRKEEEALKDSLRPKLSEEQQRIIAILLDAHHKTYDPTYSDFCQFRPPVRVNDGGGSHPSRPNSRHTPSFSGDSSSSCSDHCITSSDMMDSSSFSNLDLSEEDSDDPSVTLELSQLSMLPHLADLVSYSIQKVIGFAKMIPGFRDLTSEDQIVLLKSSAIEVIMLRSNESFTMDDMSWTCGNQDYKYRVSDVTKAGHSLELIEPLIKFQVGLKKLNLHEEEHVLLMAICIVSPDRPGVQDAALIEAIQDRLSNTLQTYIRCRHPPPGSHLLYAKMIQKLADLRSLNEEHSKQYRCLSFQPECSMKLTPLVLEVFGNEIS
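Two reagent solutions held at 4 deg C in the dark were dispensed, compounds pinned at 23 nl, and the mixture incubated 2 h at room temperature. Read-out: fluorescence polarization of VDR–SRC2-3 peptide binding.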
Tb PFK inh = blocks T. brucei phosphofructokinase. O15648. Potency, µM (titrated, usually from 57.5 µM), for the others: top-dose activity, negative = inhibition, most hits filed as inhibitors. AID 485367. T. brucei PFK, ADP-Glo luminescence. 330,000 compounds, 0.17% hits;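 also: 0% = uninhibited 1x PFK enzyme wells and -100% = no-enzyme wells; nearly all actives have a fitted effect of over 60% in size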
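Luminescent ADP detection (ADP-Glo, two-step: ATP depletion then ADP-to-ATP conversion for luciferase) reported PFK activity after 45 min room-temperature reaction of 1.25 nM enzyme with 0.5 mM F6P and 0.1 mM ATP at pH 8.0.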
Active calls of the source: *; ? = inconclusive; . = no result shown. Calls follow the shape of the dose curve; as a rule, active = well fitted curve in the direction sought with a large enough effect; inconclusive = small, poorly fitted or top-dose-only effect, or another doubt; inactive = no such curve, though single readings can be large; an effect the other way counts as inactive or inconclusive. Potency is read from the fitted curve at half-maximal effect.

SMILES	PLK1 PBD inh	BRCA1 expr act	VDR inh	Tb PFK inh
O=C1Nc2cnc(Cl)nc2Nc2ccccc21	-2%	-8%	.	.
COc1ccc(CCNC(C)=O)cc1	2%	2%	0%	0%
Cc1ccc(NC(=O)Cn2c(=O)ccc3cc(S(=O)(=O)N4CCC(C)CC4)ccc32)c(C)c1	.	6%	2%	.
CN(C)c1ncc(C2=C(Cl)C(=O)C(N3CCCC3)=C(Cl)C2=O)s1	7.5µM*	-31%	28µM*	.
O=C(Cn1ncc2c([nH]c3ccccc32)c1=O)N1CCN(c2ccccc2F)CC1	27µM*	-15%	-8%	-19%
O=C1SC(SC(=Nc2ccccc2)Nc2ccccc2)C(=O)N1c1ccccc1 (centres undefined)	6.7µM*	?	89µM*	-3%
Cc1cc(C)cc(OC(C)C(=O)Nc2c(C(=O)c3ccccc3)oc3ccccc23)c1 (centres undefined)	.	.	-8%	.
CSC1=N/C(=C\c2ccc(Cl)cc2)C(=O)N1N(C)C	0%	-37%	-1%	3%
CCOc1ccccc1NC(=O)CSc1nnc(-c2cccnc2)o1	24µM*	-29%	-37%	-13%
CCNC(=O)C1(C)CCCN(Cc2csc3ccccc23)C1 (centres undefined)	-9%	13%	.	.
CC1(C)CCC(=O)N2CC[C@H]3C[C@H](OC(=O)Nc4ccc5c(c4)OCO5)C[C@@H]1[C@H]32	-12%	11µM*	-6%	-2%
CNC(=O)c1ccc2nc(-c3ccccc3)c(-c3ccccc3)nc2c1	.	-5%	-2%	.
COC1=CC(=O)C(C(=O)c2ccccc2)=CC1=O	.	.	32µM*	.
CC1CN(c2ccc(Oc3ccccc3)cc2)c2nc3c(c(=O)[nH]c(=O)n3C)n2C1 (centres undefined)	27µM*	-4%	-27%	2%
Cc1ccc(Nc2cc(C)c(O)c(C)c2)cc1	27µM*	9%	25µM*	-5%
CCOC(=O)C1CCN(Cc2cc(=O)oc3cc(C)c(Cl)cc23)CC1	27µM*	-23%	?	-1%
O=C(O)c1cc(S(=O)(=O)Nc2ccc3oc(=O)sc3c2)ccc1O	6.7µM*	-18%	79µM*	-27%
CCN(CC)c1ccc(C(=O)NCc2ccc3c(c2)CCN3C(=O)c2ccccc2)cc1	.	.	9%	.
Cc1cc(-c2ccc(C)c(S(=O)(=O)N3CCN(c4cccc(C(F)(F)F)c4)CC3)c2)on1	.	.	4%	.
Brc1ccc(-c2nnc(-c3cccc(Br)c3)o2)cc1	-1%	65%	23%	9%
Cn1ccsc1=NC(=O)c1ccc(S(=O)(=O)C(F)F)cc1	1%	13µM*	5%	1%
Cc1ccc(OCc2ccc([N+](=O)[O-])cc2)c([N+](=O)[O-])n1	-2%	5µM*	2%	0%
COc1cc(NC(=S)NCCN2CCOCC2)cc(OC)c1OC	-24%	12%	-20%	-6%
Cc1cccc(N2C(S)=C(C#N)C(=O)NC2c2cccs2)c1 (centres undefined)	?	-26%	50µM*	5%
Cc1ccc(SC/C(O)=C(\C#N)c2nc3ccccc3n2C)cc1	8%	13µM*	-1%	-9%
SMILES	PLK1 PBD inh	BRCA1 expr act	VDR inh	Tb PFK inh
CCNC(=S)Nc1ccc(OCc2nc3ccccc3s2)cc1	9.5µM*	?	71µM*	-2%
COc1ccc(NC(=O)CCCc2nc(-c3ccco3)no2)c(OC)c1	.	.	11%	.
O=C(/C=C/c1cccc([N+](=O)[O-])c1)N1CCOCC1	-21%	17%	-5%	-1%
CCc1nnc(NC(=O)c2ccc3c(c2)C(=O)N(C(C)(C)C)C3=O)s1	-1%	14µM*	8%	-2%
CCCCN1CC(c2nc3ccccc3n2CCCCOc2ccc(C)c(C)c2)CC1=O (centres undefined)	.	-9%	9%	.
CSc1nc(N)nc(-c2cccs2)c1C#N	-2%	6%	6%	-1%
CCc1cnc2c(c1SCC(=O)Nc1cc(Cl)ccc1OC)c(=O)n(C)c(=O)n2C	.	.	5%	.
COc1cc(/C=C2\SC(=O)N(Cc3ccc(F)cc3)C2=O)cc([N+](=O)[O-])c1O	27µM*	9%	?	-2%
CN(C)S(=O)(=O)c1ccc(NCC2COc3ccccc3O2)c([N+](=O)[O-])c1 (centres undefined)	30µM*	19%	?	-7%
COc1ccc(OC)c(/C=C2\S/C(=N/NC(=O)c3ccc4ccccc4c3)NC2=O)c1	?	-30%	-7%	-1%
C=CC(=O)N1C/C(=C/c2ccc(F)cc2)C(=O)/C(=C\c2ccc(F)cc2)C1	?	-94%	10µM*	.
C[C@H]1CCCCO[C@H](CN(C)C(=O)C2CCCCC2)[C@@H](C)CN([C@@H](C)CO)C(=O)c2cc(NC(=O)NC3CCCCC3)ccc2O1	-1%	-14%	.	.
Cc1cc(C(=O)CSc2ncccn2)c(C)n1-c1cccc(F)c1	-7%	?	-17%	2%
CC1(C)CC(=O)C(C2C3=C(CC(C)(C)CC3=O)Oc3ccc4ccccc4c32)C(=O)C1 (centres undefined)	-16%	7.9µM*	-6%	-9%
COc1ccc(NC2=C(Cl)C(=O)N(CCc3ccccc3)C2=O)cc1	9.5µM*	42%	?	4%
COc1cccc(C2/C(=C(\O)c3ccc4c(c3)OCCO4)C(=O)C(=O)N2CCCn2ccnc2)c1 (centres undefined)	27µM*	10%	?	-3%
Cc1ccc(S(=O)(=O)Nc2nc(C)c(NC(=O)Nc3ccc(Cl)cc3Cl)s2)cc1	21µM*	-15%	-19%	0%
CCc1nnc(NC(=O)C(=O)c2cc(C)n(-c3ccccc3)c2C)s1	.	.	-2%	.
CC(C)(C)c1cc(CCC(=O)N2CCCC2)cc(C(C)(C)C)c1O	-24%	0%	34%	0%
Cc1ccc(C)n1-c1ccc(C(=O)NC2CCN(Cc3ccccc3)CC2)cc1	-12%	-36%	-16%	0%
Cc1ccn(CCNC(=O)C2CCC(=O)N(CCc3ccc(Cl)cc3)C2)n1 (centres undefined)	1%	1%	9%	1%
Cc1ccc(CC(=O)N/N=C/c2ccc3c(c2)OCO3)cc1	-14%	8.9µM*	12%	-2%
Cc1ccc(OCC(=O)Nc2ccc3c4c(cccc24)CC3)c(C)c1	-11%	-8%	4%	0%
CC(=O)c1ccc2c(c1)Cc1cc(C(C)=O)ccc1-2	-13%	2µM*	-2%	-3%
Cc1ccc([N+](=O)[O-])cc1S(=O)(=O)N1CCCC1	-12%	2%	-18%	0%
NCCNCCN	.	.	16µM*	.
CC(NC(=O)/C(C#N)=C/c1ccco1)c1ccccc1 (centres undefined)	-4%	0%	-12%	2%
